# Assay results published in PubChem BioAssay (NCATS).
# Unmarked numbers belong to inactive results. Inconclusive results are not listed. The source made the active and inactive calls. Unless noted, how the calls were made is not given here.
# Columns and labels:
# [1] = system: HIV-1 nucleocapsid protein NCp7 (binding to TG oligonucleotide); assay: HIV Nucleocapsid (AID 346); settings: HIV-1 NC / fluorescein-TGTGTGTG probe, fluorescence polarization;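 further: potency means the concentration at half of the fitted maximal effect; potency is for inhibitors that block NC binding and lower polarization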
# How it was run: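 Fluorescence polarization binding of 100 nM HIV-1 NC to 10 nM fluorescein-labelled TG4xF oligonucleotide. Buffer was Hepes pH 7.5 with 250mM NaCl, 1uM ZnCl2, TCEP and 2-mercaptoethanol. Compounds were incubated 1 hr at room temperature before the read.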
# [2] = target: Lysosomal acid glucosylceramidase (Homo sapiens) (UniProt P04062); assay: Glucocerebrosidase-p2 (AID 348; in the data active means potency below about 10 µM; further: potency means the concentration at half of the fitted maximal effect); settings: purified GBA, blue fluorogenic substrate, 40 min
# Lysosomal acid glucosylceramidase (Homo sapiens), sequence (P04062 whole entry, looked up): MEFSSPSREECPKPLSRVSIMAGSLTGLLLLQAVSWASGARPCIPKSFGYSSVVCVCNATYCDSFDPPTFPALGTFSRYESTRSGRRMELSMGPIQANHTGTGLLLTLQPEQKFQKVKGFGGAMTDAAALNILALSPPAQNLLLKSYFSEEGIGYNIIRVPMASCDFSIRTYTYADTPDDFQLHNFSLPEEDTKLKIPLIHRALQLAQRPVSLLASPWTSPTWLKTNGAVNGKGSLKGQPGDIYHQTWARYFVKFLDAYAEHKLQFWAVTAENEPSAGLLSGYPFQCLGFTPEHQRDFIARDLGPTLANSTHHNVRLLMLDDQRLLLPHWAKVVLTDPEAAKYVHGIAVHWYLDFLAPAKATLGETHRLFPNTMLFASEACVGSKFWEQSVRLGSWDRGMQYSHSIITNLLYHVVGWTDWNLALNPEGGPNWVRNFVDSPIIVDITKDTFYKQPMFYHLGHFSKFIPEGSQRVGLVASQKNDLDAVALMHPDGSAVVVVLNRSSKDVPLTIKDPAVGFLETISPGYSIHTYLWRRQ
# How it was run: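 Normal human glucocerebrosidase (0.2 nM) with blue fluorogenic substrate (80 uM final) in citrate/phosphate pH 5.9 with 10mM sodium taurocholate, 0.01% tween-20; 40 min RT, NaOH/glycine stop; fluorescence Ex 365/Em 440; AC50 from a titration from 0.6 nM upwards.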
# [3] = AP1 Signaling Pathway (AID 357; active means well fitted curve in either direction with a large enough effect, not every such curve was filed as active;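 further: ME-180 reporter cells stimulated with EGF at its EC50 level; on the % scale 0 is the no-effect control and ±100 the full control effect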); settings: ME-180 AP-1-bla reporter, EGF-induced, beta-lactamase ratio, 5 h; at 7.69 µM (top of the series) unless noted
# How it was run: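 Cells are seeded overnight, exposed to compound titrations and an EC50 level of EGF for 5 hours at 37 °C, then loaded with CCF4 dye for 2.5 hours. Beta-lactamase activity under the AP-1 element is read as a blue/green ratio.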
# [4] = target: Cytochrome P450 1A2 (Homo sapiens) (UniProt P05177); assay: p450-cyp1a2 (AID 410; calls by dose curve; further: potency means the concentration at half of the fitted maximal effect;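 on activity change, negative = inhibition: -100% = full effect of reference inhibitor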); settings: recombinant CYP1A2, luciferin-ME demethylation, luminescence; series mostly up to 11.4 µM
# Cytochrome P450 1A2 (Homo sapiens), sequence (P05177 whole entry, looked up): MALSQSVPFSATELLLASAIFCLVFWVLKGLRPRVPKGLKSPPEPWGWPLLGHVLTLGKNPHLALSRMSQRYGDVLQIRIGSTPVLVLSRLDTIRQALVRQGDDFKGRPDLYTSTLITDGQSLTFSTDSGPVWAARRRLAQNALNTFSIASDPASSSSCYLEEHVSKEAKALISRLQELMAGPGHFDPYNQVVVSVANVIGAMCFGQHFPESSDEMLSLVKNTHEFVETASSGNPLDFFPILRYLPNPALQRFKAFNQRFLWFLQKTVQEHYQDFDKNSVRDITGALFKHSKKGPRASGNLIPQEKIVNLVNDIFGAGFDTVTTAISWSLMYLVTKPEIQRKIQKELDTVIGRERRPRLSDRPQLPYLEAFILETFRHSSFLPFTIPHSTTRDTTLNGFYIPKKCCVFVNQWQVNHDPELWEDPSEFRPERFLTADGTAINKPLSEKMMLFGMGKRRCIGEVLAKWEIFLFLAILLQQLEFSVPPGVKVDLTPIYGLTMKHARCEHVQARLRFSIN
# How it was run: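 Luminescent demethylation readout: Luciferin-ME (100uM, equal to Km) turned over by 20nM CYP1A2 for 60 min at room temperature after NADPH regeneration addition, following 10 min compound preincubation. Normalization used 57 uM furafylline as full inhibition.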
# [5] = NFAT Signaling Pathway (AID 444; active means well fitted curve in either direction with a large enough effect, not every such curve was filed as active;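 further: carbachol stimulus at about its EC50 of 1 µM final; on the % scale 0 is the no-effect control and ±100 the full control effect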); settings: Jurkat NFAT-bla M1, carbachol, beta-lactamase ratio, 5 h; at 7.69 µM (top of the series) unless noted
# How it was run: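 Jurkat cells carrying an NFAT-driven β-lactamase reporter and co-transfected muscarinic M1 receptor were treated with compound plus carbachol (1 uM final, an EC50 level) for 5 h at 37 °C. CCF4 loading followed for 1 h at RT; 460/530 nm ratio gave %activity.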
# [6] = Stat Signaling Pathway (AID 446; active means well fitted curve in either direction with a large enough effect, not every such curve was filed as active;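 further: ME-180 cervical cancer cells given 40 pM IL-6 alongside compound; SIE-controlled beta-lactamase reporter measured as 460/530 nm FRET emission ratio; on the % scale 0 is the no-effect control and ±100 the full control effect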); settings: ME-180 (cervical carcinoma) SIE beta-lactamase reporter, IL-6 stimulated, 5 h; at 7.69 µM (top of the series) unless noted
# How it was run: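 Compound effects on IL-6-induced STAT reporter activity were measured in ME-180 cells. After overnight culture, cells were co-treated with 40 pM IL-6 for 5 hrs before beta-lactamase substrate loading at room temperature.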
# [7] = target: Glucocorticoid receptor (Homo sapiens) (UniProt P04150); assay: GR-GFP Redistribution (AID 450;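 active means compounds whose dose series gives a full or clear partial fitted curve of increased nuclear translocation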; further: potency means the concentration at half of the fitted maximal effect); settings: U2OS GR-GFP nuclear translocation, laser cytometry, 2 h
# Glucocorticoid receptor (Homo sapiens), sequence (P04150 whole entry, looked up, the tested form may be a part): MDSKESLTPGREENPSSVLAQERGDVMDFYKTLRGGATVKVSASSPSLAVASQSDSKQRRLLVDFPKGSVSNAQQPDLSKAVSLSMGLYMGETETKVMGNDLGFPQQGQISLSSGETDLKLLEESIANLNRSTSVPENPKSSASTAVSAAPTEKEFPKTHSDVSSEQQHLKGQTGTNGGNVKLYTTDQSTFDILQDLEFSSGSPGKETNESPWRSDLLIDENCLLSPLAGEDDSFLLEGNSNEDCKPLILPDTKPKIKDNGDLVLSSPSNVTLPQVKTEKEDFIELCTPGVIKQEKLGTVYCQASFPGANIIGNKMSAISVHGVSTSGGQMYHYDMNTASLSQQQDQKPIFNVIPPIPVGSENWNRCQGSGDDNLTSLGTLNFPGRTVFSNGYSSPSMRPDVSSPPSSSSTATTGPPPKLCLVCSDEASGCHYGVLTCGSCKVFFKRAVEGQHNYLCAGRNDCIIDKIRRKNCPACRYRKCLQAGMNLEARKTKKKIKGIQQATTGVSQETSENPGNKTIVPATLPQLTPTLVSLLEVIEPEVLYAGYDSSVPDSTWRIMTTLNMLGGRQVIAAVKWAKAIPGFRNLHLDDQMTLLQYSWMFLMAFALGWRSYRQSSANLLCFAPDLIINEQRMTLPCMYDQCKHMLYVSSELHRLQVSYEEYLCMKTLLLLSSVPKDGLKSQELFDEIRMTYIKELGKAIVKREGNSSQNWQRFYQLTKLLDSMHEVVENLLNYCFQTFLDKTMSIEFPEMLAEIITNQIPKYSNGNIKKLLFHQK
# [8] = target: Glucocorticoid receptor (Homo sapiens) (UniProt P04150); assay: GR-EFC Redistribution (AID 451; calls by dose curve; further: potency means the concentration at half of the fitted maximal effect); settings: CHO-K1 GR-EFC translocation, beta-gal luminescence, 2 h
# How it was run: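 CHO-K1 cells stably expressing nuclear-localized β-gal enzyme acceptor and GR fused C-terminally to the enzyme donor fragment; ligand-driven nuclear translocation restores β-gal by complementation. Compounds titrated up to 46 uM final, 2 h at 37 °C; luminescence read.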
# [9] = target: Mitogen-activated protein kinase 10 (Mus musculus) (UniProt Q61831); assay: JNK3 AlphaScreen Assay (AID 530; active means well fitted curve in either direction with a large enough effect, not every such curve was filed as active;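 further: kinase came from lysate of stimulated human HepG2 cells; signal reports phosphorylation of biotinylated GST-cJun 1-79 at Ser73 with 10 µM ATP; on the % scale 0 is the no-effect control and ±100 the full control effect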); settings: JNK3 lysate, c-Jun phosphorylation; series mostly up to 57.1 µM
# How it was run: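 Phosphorylation of biotinylated GST-cJun(1-79) at Ser73 is measured by AlphaScreen proximity luminescence. Enzyme is JNK3 in HepG2 lysates activated with interleukin-1beta and tumor necrosis factor alpha; ATP is 10 uM final.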
# [10] = target: 3',5'-cyclic-AMP phosphodiesterase 4B (Homo sapiens) (UniProt Q07343); assay: qHTS Assay for Inhibitors of PDE-IV (AID 607; active means well fitted activation curve with a large enough effect in the main read-out, with a control signal flat, not every such curve was filed as active; further: % of control where 0% means no effect); settings: HEK293 ACTOne CNG channel cells, membrane potential fluorescence; series mostly up to 22.9 µM
# 3',5'-cyclic-AMP phosphodiesterase 4B (Homo sapiens), sequence (Q07343 whole entry, looked up): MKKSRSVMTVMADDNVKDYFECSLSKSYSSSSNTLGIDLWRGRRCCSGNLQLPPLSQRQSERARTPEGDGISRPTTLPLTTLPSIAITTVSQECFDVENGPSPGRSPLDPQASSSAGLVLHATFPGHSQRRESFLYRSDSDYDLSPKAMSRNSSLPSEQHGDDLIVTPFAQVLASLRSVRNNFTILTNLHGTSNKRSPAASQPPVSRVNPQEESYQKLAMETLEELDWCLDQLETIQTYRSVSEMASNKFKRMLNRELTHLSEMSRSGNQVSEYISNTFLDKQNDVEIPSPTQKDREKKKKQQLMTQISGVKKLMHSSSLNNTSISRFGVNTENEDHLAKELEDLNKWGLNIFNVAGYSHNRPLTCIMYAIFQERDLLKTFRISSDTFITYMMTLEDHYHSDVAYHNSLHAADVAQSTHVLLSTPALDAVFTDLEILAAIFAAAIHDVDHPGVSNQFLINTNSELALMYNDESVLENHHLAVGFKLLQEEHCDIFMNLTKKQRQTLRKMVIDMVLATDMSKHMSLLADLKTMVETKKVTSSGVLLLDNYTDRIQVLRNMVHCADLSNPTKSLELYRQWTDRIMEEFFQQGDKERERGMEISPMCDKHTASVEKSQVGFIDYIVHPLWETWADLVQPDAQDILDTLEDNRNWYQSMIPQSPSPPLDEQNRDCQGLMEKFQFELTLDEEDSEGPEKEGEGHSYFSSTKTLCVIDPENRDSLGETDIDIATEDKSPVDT
# How it was run: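 ACTOne HEK293 cells carry a modified cAMP-gated CNG channel and express endogenous PDE4; plated 1000 cells/well, compounds up to 22.9 uM final. Membrane-potential dye fluorescence (ex 535/em 590) was read; parental cells received 10 uM forskolin + 100 uM RO 20-1724.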
# [11] = target: Cytochrome P450 3A4 (Homo sapiens) (UniProt P08684); assay: qHTS Assay for Inhibitors and Substrates of Cytochrome P450 3A4 (AID 884; active means well fitted curve in the direction sought with a large enough effect; an effect the other way counts as inactive or inconclusive; further: potency means the concentration at half of the fitted maximal effect; nearly all actives have a fitted effect of over 50% in size); settings: recombinant CYP3A4, Luciferin-PPXE luminescence; series mostly up to 57.1 µM
# Cytochrome P450 3A4 (Homo sapiens), sequence (P08684 whole entry, looked up): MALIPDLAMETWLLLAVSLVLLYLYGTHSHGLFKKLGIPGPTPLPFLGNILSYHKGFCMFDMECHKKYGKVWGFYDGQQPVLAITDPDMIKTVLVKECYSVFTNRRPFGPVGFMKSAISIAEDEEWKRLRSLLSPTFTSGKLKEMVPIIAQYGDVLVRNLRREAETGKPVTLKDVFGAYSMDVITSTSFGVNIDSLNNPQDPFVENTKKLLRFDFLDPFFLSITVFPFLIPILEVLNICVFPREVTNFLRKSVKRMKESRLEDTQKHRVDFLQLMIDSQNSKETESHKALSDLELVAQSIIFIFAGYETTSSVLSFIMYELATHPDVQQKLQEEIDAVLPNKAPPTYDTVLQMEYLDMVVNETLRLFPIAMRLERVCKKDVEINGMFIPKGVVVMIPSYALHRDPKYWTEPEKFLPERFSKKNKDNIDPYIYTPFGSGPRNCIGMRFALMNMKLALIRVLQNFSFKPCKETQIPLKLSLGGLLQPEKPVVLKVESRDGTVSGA
# How it was run: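 Luminescent readout of luciferin produced by CYP3A4 (20 nM) dealkylation of Luciferin-PPXE, 25 uM (its KM). NADPH-driven reaction ran 60 min at RT after 10 min compound preincubation; data scaled to 57 uM ketoconazole as 100% inhibition.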
# [12] = target: Cytochrome P450 3A4 (Homo sapiens) (UniProt P08684); assay: qHTS Assay for Activators of Cytochrome P450 3A4 (AID 885; active means well fitted curve in the direction sought with a large enough effect; an effect the other way counts as inactive or inconclusive; further: nearly all actives have a fitted effect of over 65% in size); settings: recombinant CYP3A4, Luciferin-PPXE luminescence, 60 min; series mostly up to 57.1 µM
# How it was run: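 CYP3A4 activity: Luciferin-PPXE O-dealkylation, 25uM substrate, 200mM KPO4, RT throughout. Read-out is luciferase luminescence; higher values reflect activation.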
compound,measurement,setting,value
O=S(=O)(c1ccccc1)N1CCC2(CCCN(c3cccc(-c4ccccc4)c3)C2)CC1,Potency,[1],> 20 µM
Cc1ccccc1-c1ccc2ncnc(NC3CC3)c2c1,Potency,[1],> 20 µM
N#Cc1cccc(-c2cc(-n3ccnc3)ncn2)c1,Potency,[1],> 20 µM
CS(=O)(=O)N1CCC2(CCN(c3ccncc3)CC2)CC1,Potency,[1],> 20 µM
Cc1noc(C)c1-c1nccc(NCCN2CCOCC2)n1,Potency,[1],> 20 µM
COc1ccccc1CNc1ncncc1-c1ccc(N(C)C)cc1,Potency,[1],> 20 µM
Cc1cccc(CNc2ncnc3ccc(-c4cccc(NS(C)(=O)=O)c4)cc23)c1,Potency,[1],> 20 µM
CCNc1ncc2nc(-c3ccc(Cl)cc3)c(=O)n(-c3ccccc3)c2n1,Potency,[1],7.07 µM (active)
c1cncc(-c2cc(NCc3cccs3)ncn2)c1,Potency,[1],> 20 µM
COc1ccccc1CNc1ncnc2ccc(-c3ccccc3OC)cc12,Potency,[1],> 20 µM
c1ccc(CNc2nc(-c3ccoc3)nc3ccccc23)cc1,Potency,[1],> 20 µM
COC(=O)N1CCC2(CCCN(c3ncccn3)C2)CC1,Potency,[1],> 20 µM
COc1cccc(-c2cncnc2Nc2ccc(F)cc2)c1,Potency,[1],> 20 µM
COc1ccc(Oc2ncc3ncc(=O)n(Cc4ccc(F)cc4)c3n2)cc1,Potency,[1],> 20 µM
Cc1noc(C)c1-c1nc(NC2CCNCC2)c2ccccc2n1,Potency,[1],> 20 µM
COCCNc1ncnc2ccc(-c3ccoc3)cc12,Potency,[1],> 20 µM
Cn1cccc1C(=O)N1CCC[C@@]2(CCN(C(=O)Nc3cccc(C#N)c3)C2)C1,Potency,[1],> 20 µM
CN(C)C(=O)c1ccc(-c2ccc3ncnc(Nc4ccc(F)cc4)c3c2)cc1,Potency,[1],> 20 µM
COCCNc1ccnc(-c2ccccc2CN(C)C)n1,Potency,[1],> 20 µM
COc1cccc(-c2ccc3ncnc(NCCN4CCOCC4)c3c2)c1,Potency,[1],> 20 µM
CN(C)c1ncc2nc(-c3ccc(F)cc3)c(=O)n(C3CC3)c2n1,Potency,[1],> 4 µM
Cc1ccccc1-c1nc(N2CCOCC2)c2ccccc2n1,Potency,[1],> 20 µM
COc1ccc(C(=O)N2CCC3(CCCN(C(c4ccccc4)c4ccccc4)C3)CC2)cc1,Potency,[1],> 20 µM
CCNc1ncc2nc(-c3ccc(Cl)cc3)c(=O)n(CCC#N)c2n1,Potency,[1],> 20 µM
COc1ccc(-c2nc3cnc(N(C)C)nc3n(C[C@H]3CCCO3)c2=O)cc1,Potency,[1],> 20 µM
O=C(c1ccco1)N1CCC2(CC1)CN(c1ccc(-c3ccccc3)cc1)C2,Potency,[1],> 20 µM
COc1ccc(-c2nc3cnc(OC)nc3n(Cc3cccc(OC)c3)c2=O)cc1,Potency,[1],> 20 µM
O=c1c(-c2ccc(F)c(F)c2)nc2cncnc2n1Cc1ccc(F)cc1,Potency,[1],> 20 µM
O=C(c1cnccn1)N1CCC2(CC1)CN(c1ncccn1)C2,Potency,[1],> 20 µM
O=c1c(CCc2ccccc2)nc2cnc(N3CCOCC3)nc2n1C1CC1,Potency,[1],> 20 µM
O=C(Oc1ccccc1)N1CCC2(CC1)CN(c1ccccn1)C2,Potency,[1],> 20 µM
O=C(c1cnccn1)N1CCC2(CC1)CN(Cc1nccs1)C2,Potency,[1],> 20 µM
COCCn1c(=O)c(-c2cn(C)c3ccccc23)nc2cnc(Oc3cccc(Cl)c3)nc21,Potency,[1],> 20 µM
COCCn1c(=O)c(CCc2ccccc2)nc2cnc(Oc3ccccc3)nc21,Potency,[1],> 20 µM
N#CCCn1c(=O)c(-c2ccc(F)cc2)nc2cnc(Oc3ccccc3)nc21,Potency,[1],> 20 µM
Cc1cccc(CNc2ncnc3ccc(-c4c(C)noc4C)cc23)c1,Potency,[1],> 20 µM
O=C(c1cnccn1)N1CCC2(CCCN(Cc3nccs3)C2)CC1,Potency,[1],> 20 µM
COc1ccc2[nH]cc(CCNc3cc(-c4ccccc4C)ncn3)c2c1,Potency,[1],> 20 µM
COc1cc2c(cc1OC)[C@@]13CCN4CC5=CCO[C@H](CC(=O)O)[C@@H]([C@H]1N2)[C@H]5C[C@H]43,Potency,[2],> 11.4 µM
same,"activity change, negative = inhibition",[3],-1.41%
same,Potency,[4],inactive
same,"activity change, negative = inhibition",[5],9.02%
same,"activity, negative = inhibition",[6],1.37%
same,Potency,[7],> 46 µM
same,Potency,[8],> 9.22 µM
same,"activity change, negative = inhibition",[9],4.42% [at 11.4 µM]
same,outcome,[10],inactive
CN(C)C(=O)c1ccc(-c2nc(N(C)Cc3ccco3)c3ccccc3n2)cc1,Potency,[1],> 20 µM
c1cncc(CNc2cc(-c3ccc4c(c3)OCO4)ncn2)c1,Potency,[1],> 20 µM
same,Potency,[11],0.794 µM (active)
same,Potency,[12],inactive
CO[C@H]1[C@H](O)[C@H](O[C@@H]2[C@H](Oc3cccc4c(O)c5c(=O)oc6ccc(C)c7c(=O)oc(c34)c5c67)O[C@@H](C)[C@H](O)[C@H]2O)O[C@@H](C)[C@@H]1O,Potency,[2],> 11.4 µM
same,"activity change, negative = inhibition",[3],1.4%
same,Potency,[4],inactive
same,"activity change, negative = inhibition",[5],10.4%
same,"activity, negative = inhibition",[6],7.37%
same,Potency,[7],> 46 µM
same,Potency,[8],> 9.22 µM
same,"activity change, negative = inhibition",[9],1.22% [at 11.4 µM]
same,outcome,[10],inactive
N[C@H](Cc1ccc2oc3cc(=O)c4ccccc4c-3nc2c1)C(=O)O,Potency,[2],> 11.4 µM
same,"activity change, negative = inhibition",[3],25.4%
same,Potency,[4],1.26 µM (active)
same,"activity change, negative = inhibition",[5],-17.2%
same,"activity, negative = inhibition",[6],7.75%
same,Potency,[7],> 46 µM
same,Potency,[8],> 9.22 µM
same,"activity change, negative = inhibition",[9],0.331% [at 11.4 µM]
same,outcome,[10],inactive
c1csc(CN2CCCC3(CCNCC3)C2)n1,Potency,[1],> 20 µM
same,Potency,[2],> 11.4 µM
same,"activity change, negative = inhibition",[3],10.8%
same,Potency,[4],inactive
same,"activity change, negative = inhibition",[5],-10.2%
same,"activity, negative = inhibition",[6],-5.01%
same,Potency,[8],> 46 µM
same,Potency,[9],inactive
same,outcome,[10],inactive
COc1ccc(CNc2cc(-c3ccccc3Cl)ncn2)c(OC)c1,Potency,[1],> 20 µM
COc1cccc(Nc2ncc3nc(-c4cc(F)cc(F)c4)c(=O)n(C[C@H]4CCCO4)c3n2)c1,Potency,[1],> 20 µM
NC(CCl)=N[C@H]1CN2CCC1CC2,Potency,[2],> 11.4 µM
same,"activity change, negative = inhibition",[3],5.68%
same,Potency,[4],inactive
same,"activity change, negative = inhibition",[5],1.17%
same,"activity, negative = inhibition",[6],13.9%
same,Potency,[7],> 46 µM
same,Potency,[8],> 9.22 µM
same,"activity change, negative = inhibition",[9],1.59% [at 11.4 µM]
same,outcome,[10],inactive
N#CCCn1c(=O)c(-c2cccc(C#N)c2)nc2cnc(N3CCOCC3)nc21,Potency,[1],> 20 µM
C[C@@H]1[C@@H](C)N1C[C@H](O)Cn1ccnc1[N+](=O)[O-] (some centres undefined),Potency,[2],> 11.4 µM
same,"activity change, negative = inhibition",[3],1.57%
same,Potency,[4],inactive
same,"activity change, negative = inhibition",[5],5.22%
same,"activity, negative = inhibition",[6],-1.27%
same,Potency,[7],> 46 µM
same,Potency,[8],> 9.22 µM
same,"activity change, negative = inhibition",[9],-1.55% [at 11.4 µM]
same,outcome,[10],inactive
